# The campaign covered roughly 330,000 compounds. About 4,600 (1.4%) were called active.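 Rule for the calls: active = inhibition of 40% or more at the single tested concentration; inactive = the rest.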 What follows is part of a selection rich in actives, with near analogues and random picks from the rest.
# Experiment: growth inhibitors of isogenic TIM10 control yeast, primary screen, counter-screen for tim10-1 yeast inhibitor project, luminescence, uHTS (AID 463195);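 note: wild-type TIM10 isogenic control strain grown at permissive 25 °C; 0% = DMSO yeast wells and 100% = minimal medium wells without yeast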
# Details: S. cerevisiae TIM10 strain growth, BacTiter-Glo luminescence, 24 h; at 10 µM; stronger effect = higher value
row,Compound,inhibition
1,CCOCCCNC(=O)c1cn(CC(C)C)c(=O)c2c1c1ccccc1n2C,3.76% (inactive)
2,Cc1cc(OC(=O)c2c(Cl)cccc2Cl)nc(C)n1,-1.42% (inactive)
3,Cc1cc[n+](-c2[nH]c(=O)sc2/C=N/NC(=O)c2ccccc2[O-])cc1C,2.83% (inactive)
4,CC(=O)N/C(=C\c1ccc(F)cc1)C(=O)NC(Cc1ccccc1)C(=O)O (stereo not drawn),-0.026% (inactive)
5,Cn1cnnc1SCC(=O)Nc1ccc(N2CCOCC2)cc1,-21.6% (inactive)
6,Cc1ccc(N2C(=O)C3C4C=CC(CC4)C3C2=O)cc1Br (stereo not drawn),0.46% (inactive)
7,O=C(Nc1ccc(NC(=O)c2cccs2)cc1)c1ccc2ccccc2c1,-15.3% (inactive)
8,Cc1nn(-c2ncc(C(F)(F)F)cc2Cl)c(=O)n1-c1ccccc1,10.6% (inactive)
9,O=C(Nc1nnc(SCc2c(Cl)cccc2Cl)s1)c1cccc([N+](=O)[O-])c1,-29.2% (inactive)
10,O=C(Nc1ccncc1)c1cc2ccccc2o1,-3.62% (inactive)
11,Cc1ccc(C(=O)OCC(=O)NCc2cc(C)c(O)c(C)c2)cc1S(=O)(=O)N1CCCCC1,0.371% (inactive)
12,Cc1nn(Cc2ccccc2)c(C)c1C(=O)N1CCN(CC(=O)Nc2ccccc2Cl)CC1,16.3% (inactive)
13,CC(=O)c1ccc(N2Cc3ccccc3C2)cc1,8.18% (inactive)
14,CC(=O)c1c(C)n([O-])c2ccccc2[n+]1=O,-2.57% (inactive)
15,CC(=O)N1c2ccccc2N(Cc2ccc([N+](=O)[O-])cc2)C(=O)C1(C)C,27.8% (inactive)
16,O=C1c2ccccc2C(=O)c2c1cccc2N1CCN(C/C=C/c2ccccc2)CC1,38.5% (inactive)
17,Cc1nc(-c2ccc(Cl)cc2)sc1C1(C)CC(c2ccc(Br)cc2)=NO1 (stereo not drawn),7.58% (inactive)
18,Cc1cc(C)c(S(=O)(=O)c2ccccc2)c(OC(=O)c2c(F)cccc2Cl)n1,59.8% (active)
19,c1ccc(-c2cn3c(n2)CCc2ccc4cccnc4c2-3)cc1,43.3% (active)
20,Cc1ccc(F)cc1NC(=O)N1CCCN(c2ccc(C(F)(F)F)cn2)CC1,21.2% (inactive)

row,Compound,inhibition
1,CCCN(CCC)C(=S)Nc1cc(C(=O)OC)ccc1C(=O)OC,-3.94% (inactive)
2,N#C/C(=C(\O)C(F)(F)F)c1nnc2n1CCCCC2,-10.3% (inactive)
3,COc1cccc(CNC(=O)CCC2CCCN(C(=O)c3ccoc3C)C2)c1 (stereo not drawn),10.1% (inactive)
4,COCCn1c(=O)[nH]c(=O)c2cc(C(=O)c3cc(OC)ccc3O)cnc21,-1.14% (inactive)
5,CCCC(C(=O)N1CCOCC1)N1C(=O)C2C3C=CC(C3)C2C1=O (stereo not drawn),-10.3% (inactive)
6,Cn1c(CNC(=O)c2ccco2)nnc1SCC(=O)N1CCN(c2ccccc2)CC1,2.03% (inactive)
7,CCOc1ccc(CN2CCN(Cc3c[nH]c4ccccc34)CC2)cc1,-10.6% (inactive)
8,Cn1cnc([N+](=O)[O-])c1Sc1ccccc1,21.8% (inactive)
9,C/C(CC1CC(C)(C)OC1=O)=N/Nc1nc(-c2ccccc2)cs1 (stereo not drawn),17.6% (inactive)
10,O=C(O)c1ccccc1N=N/C(=N/Nc1cc(S(=O)(=O)O)ccc1O)c1ccccc1,0.626% (inactive)
11,O=C(CSc1nncs1)NC1CCCc2ccccc21 (stereo not drawn),-4.46% (inactive)
12,COc1ccc(C)cc1NC(=O)C(Sc1ccccc1)c1ccccc1 (stereo not drawn),2.49% (inactive)
13,CCOC(=O)c1cc2c(=O)[nH]c(C(Cl)(Cl)Cl)nc2o1,1.82% (inactive)
14,CCOC(=O)N1CCC(N2Cc3cccc(C(=O)Nc4c(C)cccc4CC)c3C2=O)CC1,15.7% (inactive)
15,Cc1cccc(NC(=O)CCn2c(=O)oc3ccccc32)c1,-10% (inactive)
16,O=C(Cc1ccc(-n2c(=O)c3sccc3n(Cc3ccc(F)cc3)c2=O)cc1)NCc1ccco1,8.88% (inactive)
17,Cc1ccccc1N1CCN(C2CCCN(C(=O)c3ocnc3C)C2)CC1 (stereo not drawn),-0.332% (inactive)
18,COCCn1c(CN2CCC(Cc3ccccc3)CC2)nc2c1c(=O)n(C)c(=O)n2C,-0.058% (inactive)
19,CC(C)NC(=O)N1CCN(c2ccncc2S(=O)(=O)N2CCCCC2)CC1,-2.83% (inactive)
20,O=C(Nc1ccnc(-c2ccncc2)n1)c1cccs1,5.09% (inactive)

row,Compound,inhibition
1,COc1cccc(N2CC(NS(=O)(=O)c3ccc(Cl)cc3)CC2=O)c1 (stereo not drawn),-3.31% (inactive)
2,COc1cc(/C=N/NC(=O)c2ccccc2)ccc1OS(=O)(=O)c1ccccc1,43.1% (active)
3,CCC(CC)C(=O)Nc1c2c(nn1-c1ccc(C)cc1)CS(=O)(=O)C2,4.97% (inactive)
4,CCOc1ccccc1/C=c1\sc2nc(-c3ccco3)nn2c1=O,45% (active)
5,Oc1c(Cl)cc(Cl)c(Cl)c1Cc1c(O)c(Cl)cc(Cl)c1Cl,90.7% (active)
6,O=[N+]([O-])c1cccc(Nc2c3ccccc3nc3ccccc23)c1,42.1% (active)
7,COc1ccc(C(=O)Nc2ccc(-n3nncc3C(C)(C)C)cc2)cc1,53.1% (active)
8,c1ccc2c(NCC3CCCO3)nc(-c3ccncc3)nc2c1 (stereo not drawn),19.5% (inactive)
9,CCOc1ccc(/C=N/NC(N)=S)cc1,-25.2% (inactive)
10,Cc1ccc2nc(N(CCN(C)C)C(=O)C3=COCCO3)sc2c1,53.1% (active)
11,Nc1cc(OC(=O)c2ccccc2Br)nn1S(=O)(=O)c1ccccc1,46.5% (active)
12,CC(C)Oc1ccc(S(=O)(=O)N2CCOCC2)cc1NC(=O)C1CCCC1,3% (inactive)
13,Cc1ccc(OCC(=O)Nc2cccc3c2CCCC3)cc1C,28.1% (inactive)
14,C=C(C)c1cccc(C(C)(C)NC(=O)N2CCN(c3ncccn3)CC2)c1,3.72% (inactive)
15,Cc1cc2cc(CNC(=O)c3cccs3)ccc2[nH]1,-0.032% (inactive)
16,CCc1c(C)[nH]c(=S)c(C#N)c1C,3.94% (inactive)
17,O=C(Nc1cccc(NC(=O)N2CCN(c3ccccc3)CC2)c1)N1CCN(c2ccccc2)CC1,-4.11% (inactive)
18,CC1CC(=S)Nc2ccccc2N1Cc1ccccc1 (stereo not drawn),46.2% (active)
